Compounds with a hit are over-represented: about 12% of the library has one in this group of screens.
BAZ2B block – qHTS Assay for Inhibitors of BAZ2B; AID 504333, 2011; AlphaScreen BAZ2B-H3K14Ac peptide displacement; actives 4.4% (n = 360,000); Bromodomain adjacent to zinc finger domain protein 2B (Homo sapiens), Q9UIF8; Potency, µM (top dose mostly 114 µM), most hits filed as inhibitors; further: nearly all actives have a fitted effect of over 60% in size
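BAZ2B (50 nM) with biotin-H3(5-23)K14Ac peptide (50 nM) in PBS pH 7.4, 0.01% Tween-20, preformed 30 min, then compound 30 min at room temperature; top concentration 110uM. AlphaScreen streptavidin donor/nickel chelate acceptor beads (10 ug/mL final), 20 min dark, signal read.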
HP1b chromo inh – HTS for Inhibitors of HP1-beta Chromodomain Interactions with Methylated Histone Tails; Potency, µM (doses to about 114 µM), actives largely listed as inhibitors; Chromobox protein homolog 1 (Homo sapiens), P83916; actives 0.56% (n = 390,000); AlphaScreen HP1-beta / biotin-H3K9me3 peptide binding; further: nearly all actives have a fitted effect of over 70% in size
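HP1-beta protein (50 nM final) preincubated 30 min at room temperature with biotinylated H3(1-18)K9me3 peptide (50 nM) in PBS pH 7.4, 0.01% Tween-20, then compound added for 30 min. AlphaScreen streptavidin donor/nickel chelate acceptor beads (10 ug/mL final), 30 min dark, luminescence read.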
PLK1 PBD block – qHTS for Inhibitors of PLK1-PDB (polo-like kinase 1 - polo-box domain): Primary Screen; actives 2.8% (n = 360,000); Serine/threonine-protein kinase PLK1 (Homo sapiens), P53350; Potency, µM, actives largely listed as inhibitors; Plk1 PBD binding of FITC phosphopeptide, fluorescence polarization; AID 720504, 2013; further: series mostly up to about 57 µM; nearly all actives have a fitted effect of over 65% in size
Target sequence (P53350 whole entry, looked up, the tested form may be a part): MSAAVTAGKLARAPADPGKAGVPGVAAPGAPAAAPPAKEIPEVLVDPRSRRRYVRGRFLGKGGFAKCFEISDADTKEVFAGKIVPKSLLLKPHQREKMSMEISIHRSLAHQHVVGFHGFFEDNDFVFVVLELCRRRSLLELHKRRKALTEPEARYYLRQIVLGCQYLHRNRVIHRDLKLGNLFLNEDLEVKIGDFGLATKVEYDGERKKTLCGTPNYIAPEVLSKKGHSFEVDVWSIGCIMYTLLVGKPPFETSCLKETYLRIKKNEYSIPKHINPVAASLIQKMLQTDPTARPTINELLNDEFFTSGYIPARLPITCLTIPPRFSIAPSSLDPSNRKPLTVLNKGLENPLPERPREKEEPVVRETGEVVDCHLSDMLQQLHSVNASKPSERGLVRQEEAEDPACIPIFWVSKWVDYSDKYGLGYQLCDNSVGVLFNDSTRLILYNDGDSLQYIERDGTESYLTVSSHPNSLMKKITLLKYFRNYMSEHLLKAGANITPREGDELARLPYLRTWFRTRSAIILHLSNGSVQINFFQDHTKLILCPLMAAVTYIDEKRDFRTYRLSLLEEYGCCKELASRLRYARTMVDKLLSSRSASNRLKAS
JMJD2A Tudor inh – qHTS Assay for Inhibitors of JMJD2A-Tudor Domain | AlphaScreen JMJD2A-Tudor / H3K4me3 peptide binding | AID 504339, 2011 | Potency, µM (top dose mostly 114 µM), actives largely listed as inhibitors | actives 4.4% (n = 390,000); further: nearly all actives have a fitted effect of over 50% in size
G9a block – qHTS Assay for Inhibitors of Histone Lysine Methyltransferase G9a | Histone-lysine N-methyltransferase EHMT2 (Homo sapiens), Q96KQ7 | G9a H3K9 monomethylation, AlphaScreen, 2 h | Potency, µM (doses to about 102 µM), hits mostly inhibitors | actives 8.8% (n = 350,000); further: nearly all actives have a fitted effect of over 75% in size
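Compounds were preincubated with 20 nM G9a for 15 min, after which biotinylated H3K9 peptide (500 nM) and SAM (20 uM) started a 2 h room-temperature reaction. Monomethylated product was quantified by antibody-based AlphaScreen chemiluminescence.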
Sfp inh – qHTS Assay for Inhibitors of Bacillus subtilis Sfp phosphopantetheinyl transferase (PPTase); Potency, µM, hits mostly inhibitors; Biochemical Sfp PPTase activity, qHTS; AID 1490, 2009; actives 3.5% (n = 310,000);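 further: the enzyme is Sfp with the accession as filed and its product quenches rhodamine fluorescence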
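Sfp 15 nM + cpd, 15 min RT; start w/ rhodamine-CoA 5 uM, BHQ-2-YbbR 12.5 uM (final); 50 mM Hepes pH 7.6, 10 mM MgCl2, 0.01% NP-40, 0.01% BSA; read 525/598 nm at 0 and 30 min.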
A number is an active result; n = inactive; u = inconclusive; x = not tested or not shown; [ ] = remark or other dose. The call rests on the fitted dose curve; in most records, active means well fitted curve in the direction sought with a large enough effect; inconclusive means small, poorly fitted or top-dose-only effect, or another doubt; inactive means no such curve, though single readings can be large; an effect the other way counts as inactive or inconclusive.

SMILES	BAZ2B block	HP1b chromo inh	PLK1 PBD block	JMJD2A Tudor inh	G9a block	Sfp inh
O=c1oc2c3c(ccc2c2ccccc12)OCN(Cc1ccccc1Cl)C3	u	n	x	n	1.3µM	x
CCCn1c(N)c(N(CCOC)C(=O)c2ccc(F)cc2F)c(=O)[nH]c1=O	n	n	n	n	n	n
Cc1ccccc1NCc1ccc([N+](=O)[O-])s1	50µM	u	n	u	x	n
C=CCSc1nnc(NC(=O)c2nc(SCC)ncc2Cl)s1	n	n	n	n	7.9µM	n
Cc1sccc1C1C(C#N)=C(N)SC(N)=C1C#N	n	x	x	x	1.1µM	18µM
COc1cccc(C(=O)NCCS(=O)(=O)N2CCOCC2)c1	n	n	n	n	22µM	x
O=C(NC1CCCCC1)c1cc(S(=O)(=O)N2CCOCC2)ccc1Cl	n	n	n	n	n	n
NC(=O)CC[C@H](NC(=O)c1ccc(Cl)cc1)C(=O)NNC(=O)COc1cccc(Br)c1	x	n	n	n	x	x
COc1cc(CN2CCN(c3cccc(C)c3C)CC2)cc([N+](=O)[O-])c1O	50.1µM	u	n	2.24µM	11.2µM	n
CN(C)c1ccc(C(=O)N2CCC2(C)C(=O)O)cc1 (stereo not given)	x	x	n	x	x	x
CC1CN(C(=O)CN(C)S(=O)(=O)c2ccc3ccccc3c2)CC(C)O1 (stereo not given)	n	n	n	n	n	n
O=C(NNc1ncc(C(F)(F)F)cc1Cl)c1c(Cl)cccc1Cl	n	n	n	n	n	n
COc1ccccc1CN1CCCC2(CCNCC2)C1	x	x	x	x	n[12.7 µM]	n
O=C(Nc1ccccc1Cl)N1CCN(c2ccc3nnc(-c4ccccc4)n3n2)CC1	n	n	n	n	50.1µM	n
NCCN	x	x	x	x	n	n
COCCN(C(=O)CSc1nncn1-c1ccccc1)c1c(N)n(Cc2ccccc2)c(=O)[nH]c1=O	n	n	n	n	n	n
COc1ccc(-n2nc(C(=O)N(C)C)nc2-c2ccccc2)cc1	n	n	n	n	u	n
CC1CN(C(=O)CSc2nnc3c(Cl)cc(Cl)cn23)CC(C)O1 (stereo not given)	n	n	n	n	79µM	n
CC1CCN(c2c([N+](=O)[O-])nn(-c3ccc4c(c3)OCCO4)[n+]2[O-])CC1	22µM	u	n	u	35µM	n
Oc1c(Cl)cc(Cl)cc1Sc1cc(Cl)cc(Cl)c1O	50µM	x	x	x	u	n
O=C(CCc1ccccc1)NNC(=O)c1ccccc1C(=O)O	n	n	n	n	10µM	n
Cc1c2n(c3ccccc13)CCN(C)C2	n	n	n	22µM	n[2.33 µM]	x
CN(CCC1CCOCC1)C(=O)CC1C(=O)NCCN1Cc1ccccc1F (stereo not given)	n	n	n	n	8.9µM	n
CC1=C/C(=N\OS(=O)(=O)c2ccccc2)C(C)=CC1=O	35.5µM	n	n	u	20µM	n
CCC(CC)N1CCN(C(=O)c2cccc(Cl)c2)CC1	56µM	u	n	20µM	7.9µM	n
SMILES	BAZ2B block	HP1b chromo inh	PLK1 PBD block	JMJD2A Tudor inh	G9a block	Sfp inh
Cc1ccc(C(C)C)c(OCC(=O)NC2CCN(C)CC2)c1	n	n	n	n	n	n
CC(=O)Nc1ccccc1-c1ccccc1[N+](=O)[O-]	x	n	n	n	x	x
Cc1noc(C)c1S(=O)(=O)N(C)C[C@H]1Oc2c(NC(=O)C3CCCCC3)cccc2C(=O)N([C@H](C)CO)C[C@@H]1C	x	n	n	n	x	x
CCOC(=O)C(=O)NNc1cccc(C)c1C	n	n	n	n	0.63µM	n
Cc1csc(=O)n1CC(=O)Nc1ccc(C(C)C)cc1	n	n	n	n	u	x
CC(=O)OC1CC2C(C)(C)C(O)CC[C@@]2(C)C2CC[C@@]3(C)C(c4ccoc4)OC(=O)C4O[C@@]43[C@]12C (stereo not given in full)	x	x	x	x	x	n
CC(=O)Nc1ccc(NC(=O)c2ccccc2Br)cc1	x	x	n	x	x	x
N#CCC(=O)NNc1c([N+](=O)[O-])cc(C(F)(F)F)cc1[N+](=O)[O-]	50µM	u	n	u	50µM	n
COc1cc(/C=C/C(=O)OCc2csc(CC(=O)Nc3ccc(C)cc3)n2)ccc1OCC#N	n	n	n	n	10µM	x
Cc1cc(C)c(NC(=O)COC(=O)Cc2ccsc2)c(C)c1	n	n	26.7µM	n	n	n
O=[N+]([O-])c1cc(/C=N\Nc2nccs2)ccc1O	4µM	x	x	x	n[2.33 µM]	14µM
CCCCn1c(N)c(N(CC(C)C)C(=O)C2CC(=O)N(c3ccc(C)cc3)C2)c(=O)[nH]c1=O (stereo not given)	n	n	n	n	u	x
CCN(Cc1ccccc1)Cc1ccc(OCc2ccccc2)cc1	u	n	n	28µM	x	n
Cc1cnc(CNc2ncnc3ccc(-c4c(C)noc4C)cc23)cn1	x	x	x	x	n[0.501 µM]	n
C=CCc1cccc(OC)c1OCCOCCNCCO	56µM	n	n	5.6µM	11µM	n
CC1CC(C)CN(C(=O)c2ccc3c(c2NCCO)C(=O)c2ccccc2C3=O)C1 (stereo not given)	u	44.7µM	n	14.1µM	28.2µM	n
COc1ccc(S(=O)(=O)N2CCCCC2)cc1NC(=O)COC(=O)c1ccco1	x	n	n	n	x	x
Cc1ccc(OCC(=O)N/N=C/C=C/c2ccco2)cc1C	u	n	n	n	40µM	45µM
COCc1cc(=O)[nH]c(=S)[nH]1	n	n	n	13µM	4.5µM	13µM
CCCCC[C@H](O)/C=C/[C@@H]1[C@@H](C/C=C\CCCC(=O)OC)[C@@H](O)C[C@H]1O	14µM	u	n	22µM	40µM	25µM
Cc1ccc2c(c1)Oc1ccc([N+](=O)[O-])cc1C(=O)N2	n	n	n	n	n	n
CCCCCCCCCCOC(=O)Cn1c(COc2ccccc2C)[n+](C)c2ccccc21	n	n	n	n	n	45µM

High-throughput results deposited in PubChem BioAssay by National Center for Advancing Translational Sciences (NCATS).
